In one test the target is PLEKHA8. Kind of test: pooled miR-30 sensor sort-seq; sequence = guide strand. The conditions noted are these: shRNA.
The sequence TTCCATTCCATCTTCCTTCCTT yielded a sensor-assay potency score (higher = more potent) of 0.675.
On the same count and under the same terms, the result for ATTTCCAACAAGATCCATCTTA reads 0.673; that for TAATAGGACAATATTCCCCCAC, -0.473; that for AATATTTCCAACAAGATCCATC, -1.17.
Same read-out and setting: under TAGGGCTGTCTGGATATCCTTC stands -0.391.
On to TATCTACAGAATGAACTTGAAT, for which the sensor-assay potency score (higher = more potent) was -1.22.
Still for that read-out and setting: under TTCAGCAAACTCTTTCTCCTTC stands 0.589; under ATTATCTACAGAATGAACTTGA, 1.24.
Same read-out and setting: the result for TTTCCAACAAGATCCATCTTAA reads -0.407.
On the same count and under the same terms, the result for TTCACAAGTGCTCAACTCCATT reads -1.47.
TTGAATTTCACAGACTGCCATT showed a sensor-assay potency score (higher = more potent) of -0.888.
Still for that read-out and setting: under TAATATTTCCAACAAGATCCAT stands -0.589.

The next test concerns the target PLEKHB1. The test is described as above. Particulars: shRNA.
Sequence TCGTAGTAGTCTTGGTACGGGC returned a sensor-assay potency score (higher = more potent) of -1.27.
Consider TATGTCACGGACATTGAAGTGG, for which the sensor-assay potency score (higher = more potent) was -0.329.
The same measure, in the same setting: under TAGTAGTCTTGGTACGGGCTGT stands -0.059; under TCTGTCTCCACAGCCAGCCGCC, -1.23.
On the same count and under the same terms, under TAGTAGCTGCGGACATACGTGG stands -1.12; under TAGGGCATCATCCTTGGTCTCC, -0.411; under TGAAGTGGATGAGCACACGGTC, -1.12.
Same read-out and setting: under TTGAAGTGGATGAGCACACGGT stands -0.311; under TAGGGCGGTCCGTAGTAGCTGC, -0.166; under TTCCCGTAGGTTCACAGTCAGC, -1.99.
As to TCATCCTTGGTCTCCGCACAGA, the sensor-assay potency score (higher = more potent) was -1.23.
TCTCATCGTGGTAGTATCCCAG returned a sensor-assay potency score (higher = more potent) of -0.247.

The target in a further test is PLEKHJ1. The description is as above. The conditions noted are these: shRNA.
In turn, TCAGGGTCCTCAATGAAGCTGA showed a sensor-assay potency score (higher = more potent) of -0.114.
Still for that read-out and setting: the result for TAGAAGATGAGGCTTCTCCGCA reads -0.0375.
TTCCTGTAGAAGATGAGGCTTC registered a sensor-assay potency score (higher = more potent) of 0.247.
TTGAACAGAACAAGCACCCTGG: the sensor-assay potency score (higher = more potent) came to 0.692.
Still for that read-out and setting: the result for TGTACATTCATTCAGCACGGGG reads -1.25; that for ATGAACTCGTAGCTGGCCCGAC, -0.947.
The sequence TATGCCGAACTGTTCCAGGGGG came in with a sensor-assay potency score (higher = more potent) of -0.541.
As to TGACACTGCTCCTCGCTGCTGC, the sensor-assay potency score (higher = more potent) was -0.0748.
TTATTTGAACAGAACAAGCACC: the sensor-assay potency score (higher = more potent) is -0.886.
As to TTTATTTGAACAGAACAAGCAC, the sensor-assay potency score (higher = more potent) came to 0.502.
The same measure, in the same setting: the result for TTCGTTCCTGTAGAAGATGAGG reads -0.827.
As for TTTGAACAGAACAAGCACCCTG, the sensor-assay potency score (higher = more potent) amounted to 0.823.

A further test addresses PLEKHN1. The description is as above. Particulars: shRNA.
TTGAACACACTCAGGAATGGCT registered a sensor-assay potency score (higher = more potent) of -0.516.
With TTCTCCTCCAGGTTGATGTGGA, the sensor-assay potency score (higher = more potent) is -0.466.
The sequence TGACCGTAGTCCTCGTAGCTGG had a sensor-assay potency score (higher = more potent) of -1.04.
Still for that read-out and setting: the result for TGAAATGTGAGTCCTTCCGAGC reads -1.13.
Further: reference of the scale not given here.
